B1: TACT (dsDNA)
DNA 1: GCTATCTAGTGCTCAGTACGCACTGTACTAGGAAACTTCTGGCAGGACCAGGTCATGAGATCGGAAGAGCACACGTCTGAACTCCAGTCA
DNA 2: TGACTGGAGTTCAGACGTGTGCTCTTCCGATCTCATGACCTGGTCCTGCCAGAAGTTTCCTAGTACAGTGCGTACTGAGCACTAGATAGC
RNA: AAUUUCUACUCUUGUAGAUAGGAAACUUCUGGCAGGACC
B2: AAAA (dsDNA)
DNA 1: GCTATCTAGTGCTCAGTACGCACTGAAAAAGGAAACTTCTGGCAGGACCAGGTCATGAGATCGGAAGAGCACACGTCTGAACTCCAGTCA
DNA 2: TGACTGGAGTTCAGACGTGTGCTCTTCCGATCTCATGACCTGGTCCTGCCAGAAGTTTCCTTTTTCAGTGCGTACTGAGCACTAGATAGC
RNA: AAUUUCUACUCUUGUAGAUAGGAAACUUCUGGCAGGACC
B3: AACA (dsDNA)
DNA 1: GCTATCTAGTGCTCAGTACGCACTGAACAAGGAAACTTCTGGCAGGACCAGGTCATGAGATCGGAAGAGCACACGTCTGAACTCCAGTCA
DNA 2: TGACTGGAGTTCAGACGTGTGCTCTTCCGATCTCATGACCTGGTCCTGCCAGAAGTTTCCTTGTTCAGTGCGTACTGAGCACTAGATAGC
RNA: AAUUUCUACUCUUGUAGAUAGGAAACUUCUGGCAGGACC
B4: TGCA (dsDNA)
DNA 1: GCTATCTAGTGCTCAGTACGCACTGTGCAAGGAAACTTCTGGCAGGACCAGGTCATGAGATCGGAAGAGCACACGTCTGAACTCCAGTCA
DNA 2: TGACTGGAGTTCAGACGTGTGCTCTTCCGATCTCATGACCTGGTCCTGCCAGAAGTTTCCTTGCACAGTGCGTACTGAGCACTAGATAGC
RNA: AAUUUCUACUCUUGUAGAUAGGAAACUUCUGGCAGGACC
B5: TGCC (dsDNA)
DNA 1: GCTATCTAGTGCTCAGTACGCACTGTGCCAGGAAACTTCTGGCAGGACCAGGTCATGAGATCGGAAGAGCACACGTCTGAACTCCAGTCA
DNA 2: TGACTGGAGTTCAGACGTGTGCTCTTCCGATCTCATGACCTGGTCCTGCCAGAAGTTTCCTGGCACAGTGCGTACTGAGCACTAGATAGC
RNA: AAUUUCUACUCUUGUAGAUAGGAAACUUCUGGCAGGACC
B6: AAAG (dsDNA)
DNA 1: GCTATCTAGTGCTCAGTACGCACTGAAAGAGGAAACTTCTGGCAGGACCAGGTCATGAGATCGGAAGAGCACACGTCTGAACTCCAGTCA
DNA 2: TGACTGGAGTTCAGACGTGTGCTCTTCCGATCTCATGACCTGGTCCTGCCAGAAGTTTCCTCTTTCAGTGCGTACTGAGCACTAGATAGC
RNA: AAUUUCUACUCUUGUAGAUAGGAAACUUCUGGCAGGACC
B7: AAAC (dsDNA)
DNA 1: GCTATCTAGTGCTCAGTACGCACTGAAACAGGAAACTTCTGGCAGGACCAGGTCATGAGATCGGAAGAGCACACGTCTGAACTCCAGTCA
DNA 2: TGACTGGAGTTCAGACGTGTGCTCTTCCGATCTCATGACCTGGTCCTGCCAGAAGTTTCCTGTTTCAGTGCGTACTGAGCACTAGATAGC
RNA: AAUUUCUACUCUUGUAGAUAGGAAACUUCUGGCAGGACC
B8: TCGG (dsDNA)
DNA 1: GCTATCTAGTGCTCAGTACGCACTGTCGGAGGAAACTTCTGGCAGGACCAGGTCATGAGATCGGAAGAGCACACGTCTGAACTCCAGTCA
DNA 2: TGACTGGAGTTCAGACGTGTGCTCTTCCGATCTCATGACCTGGTCCTGCCAGAAGTTTCCTCCGACAGTGCGTACTGAGCACTAGATAGC
RNA: AAUUUCUACUCUUGUAGAUAGGAAACUUCUGGCAGGACC
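Also: relative affinity from the bound to unbound sequence frequency ratio in Spec-seq.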

The first experiment deals with dAsCas12a E174R (Acidaminococcus sp., UniProt U2UMQ6 1-1307, E174R;D908A;E993A;D1235A). Description: Spec-seq (native PAGE EMSA with sequencing of bound and unbound); 25 mM Tris-HCl pH 7.4, 150 mM KCl, 5 mM MgCl2, 10% glycerol, 1 mM DTT, 40 ng/uL salmon sperm DNA; 400 nM Cas12a, 480 nM crRNA, 50 nM library, 37 C 1 h; native PAGE at room temperature; high values mean tight binding. Particulars: protein: recombinant.
For B1, the binding signal is -8.98 lnKA.
Regarding B4, the binding signal was -8.93 lnKA.
Consider B5, for which the binding signal was -8.73 lnKA.
Turning to B8, the binding signal is -8.87 lnKA.

Another experiment addresses dAsCas12a S542R (Acidaminococcus sp., UniProt U2UMQ6 1-1307, S542R;D908A;E993A;D1235A). The experiment is described as above. Particulars: protein: recombinant.
As to B1, the binding signal was -7.99 lnKA.
Take B2: the binding signal is -8.41 lnKA.
With B3, the binding signal was -8.12 lnKA.
Still for that read-out and setting: to B4 belongs -8.02 lnKA; to B5, -7.76 lnKA.
Consider B6, for which the binding signal was -8.45 lnKA.
For the molecule B7, the binding signal is -8.48 lnKA.
For the molecule B8, the binding signal is -8.02 lnKA.

Another experiment addresses d-enCas12a (Acidaminococcus sp., UniProt U2UMQ6 1-1307, E174R;S542R;K548R;D908A;E993A;D1235A). The description is as above. As to conditions: protein: recombinant.
As to B1, the binding signal is -2.8 lnKA.
As for B2, the binding signal was -5.66 lnKA.
For B3, the binding signal is -2.72 lnKA.
On to B4, for which the binding signal was -2 lnKA.
For the molecule B5, the binding signal was -1.44 lnKA.
As for B6, the binding signal was -5.7 lnKA.
The same measure, in the same setting: to B7 belongs -5.25 lnKA; to B8, -5.8 lnKA.

Another experiment has as its target d-enCas12a-Ultra (Acidaminococcus sp., UniProt U2UMQ6 1-1307, E174R;S542R;K548R;M537R;F870L;D908A;E993A;D1235A). The experiment is described as above. As to conditions: protein: recombinant.
For the molecule B1, the binding signal was -0.733 lnKA.
B2: the binding signal was -3.17 lnKA.
Take B3: the binding signal was -0.706 lnKA.
As for B4, the binding signal was -0.483 lnKA.
Consider B5, for which the binding signal was -0.407 lnKA.
Take B6: the binding signal is -3.44 lnKA.
As for B7, the binding signal was -2.57 lnKA.
With B8, the binding signal is -3.45 lnKA.

(Values after PMC8222333, “AsCas12a ultra nuclease facilitates the rapid generation of therapeutic cell medicines”.)
